Screening data from PubChem BioAssay.
Rows were chosen to be rich in hits. Some 3% of all compounds tested hit in one or more screens of this group.
PMP22 txn: Cell-based coincidence reporter assay to measure PMP22 gene transcription in S16 Pmp22-F2sN cells - Primary screen. S16 Pmp22-F2sN Schwann cells, FLuc/NLuc coincidence luminescence, 24 h. Potency, µM (doses to about 57.5 µM), without a hit: at the highest dose activity change, negative = inhibition, usual class: inhibitors. 43,000 compounds, 2% hits. AID 1508649, 2021; active = clear falling dose curves in both reporters; inconclusive = both reporters move, but less clearly or upward; inactive = either reporter flat; the % is the NLuc reporter signal
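Transcriptional readout in edited S16(c9) cells: two luciferases reported from the Pmp22 locus, measured in turn after 24 h compound incubation.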
p53null 32C kill: qHTS Screen for Compounds that Selectively Target Cancer Cells with p53 Mutations: Cytotoxicity of p53 Null Cells at the Permissive Temperature; AID 903, 2007; Potency, µM (top dose mostly 46.1 µM), for inactives: at the top dose activity change, negative = cytotoxicity, hits mostly cytotoxic; H1299-neo p53 null cells, ATP luminescence, 24 h, 32C; 55,000 compounds, 0.62% hits;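 also: 0% = DMSO only and -100% = full killing by 100 µM tamoxifen; nearly all actives have a fitted effect of over 55% in size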
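AC50 values derive from Hill modelling of qHTS concentration-response data (up to 46 uM) in H1299-neo cells. Cells were treated 24 h at 32C following overnight attachment at 37C; viability was read as cellular ATP.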
p53null 39C kill: qHTS Screen for Compounds that Selectively Target Cancer Cells with p53 Mutations: Cytotoxicity of p53 Null Cells at the Nonpermissive Temperature; H1299 p53-null (neo) cells, 39C, ATPlite viability, 24 h; Potency, µM (series often up to 46.1 µM), without a hit: at the top dose activity, negative = cell killing, usual class: cytotoxic; 55,000 compounds, 0.97% hits;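 also: 0% = DMSO only and -100% = full killing by 100 µM tamoxifen; nearly all actives have a fitted effect of over 50% in size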
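Concentration-response (up to 46 uM) was run for 24 h at the nonpermissive 39C on H1299-p53A138V or H1299-neo cells. ATP content was measured with ATPlite luminescence. AC50 values were Hill-modeled after normalizing between DMSO and 100 uM tamoxifen killing.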
mTORC1 inh: Acumen qHTS Assay for Inhibitors of the mTORC1 Signaling Pathway in MEF (Tsc2-/-, p53-/-) Cells: Sytravon; Tsc2-/- p53-/- MEF, phospho-rpS6 immunofluorescence/PI, 24 h; Potency, µM (top dose mostly 38.3 µM), without a hit: at the highest dose activity change, negative = inhibition, actives largely listed as inhibitors; 44,000 compounds, 0.78% hits;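 also: plate controls were DMSO for no effect and rapamycin for full effect; nearly all actives have a fitted effect of over 50% in size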
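Plate MEFs (Tsc2-/-, p53-/-, empty vector) in DMEM/10% FBS; after 24 h add compound, incubate 24 h at 37 degree Celsius; fix in PFA/TX-100, block, stain phospho-rpS6 and 10 uM PI; scan at 488 nm; report % positive cells.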
S16 viability: Cell viability qHTS assay in S16 Pmp22-F2sN cells. S16 Pmp22-F2sN Schwann cells (luciferase reporters placed in the Pmp22 gene) viability, CellTiter-Glo, 24 h. Potency, µM (highest dose often 57.5 µM), inactives show at the top dose activity change, negative = cytotoxicity, hits mostly cytotoxic. 43,000 compounds, 0.48% hits. AID 1508642, 2021; also: nearly all actives have a fitted effect of over 65% in size
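Rat S16 Schwann reporter line, 24 h treatment with library compounds delivered at 23 nL per well. Cell viability by CellTiter-Glo luminescence.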
OvCa metastasis: Primary qHTS assay for Inhibitors of ovarian cancer metastasis using an organotypic tumor microenvironment (TME) model. SKOV3ip1-GFP adhesion/invasion on 3D omental model, fluorescence. Potency, µM (top dose mostly 45.8 µM), without a hit: top-dose activity change, negative = inhibition, usual class: inhibitors. 46,000 compounds, 0.1% hits. AID 1963576, 2024;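 also: plate controls were DMSO wells for no effect and tomatine positive control wells for full effect; nearly all actives have a fitted effect of over 65% in size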
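Primary human omental fibroblast/mesothelial 3D culture pre-formed 48 h. SKOV3ip1-GFP cells added with compounds (0.36-46 umol/L), incubated 2 h RT/16 h 37 C, fixed; GFP cells quantified at 488/509 nm.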
* marks the source's active call; other numbers are inactive results; i = inactive; ? = inconclusive; · = not tested or not shown. Unless noted, calls follow the shape of the dose curve; as a rule, active = well fitted curve in the direction sought with a large enough effect; inconclusive = small, poorly fitted or top-dose-only effect, or another doubt; inactive = no such curve, though single readings can be large; an effect the other way counts as inactive or inconclusive. Unless noted, % is scaled to controls: 0 for no effect and ±100 for the full control effect; potency is read from the fitted curve at half-maximal effect.

SMILES | PMP22 txn | p53null 32C kill | p53null 39C kill | mTORC1 inh | S16 viability | OvCa metastasis
COc1ccccc1N1CCN(C(CNC(=O)C(=O)NCc2cccnc2)c2cccnc2)CC1 (configuration not stated) | ? | ? | 20µM* | -1% | -6% | 23%
Cc1ccc(NS(=O)(=O)c2ccc3[nH]c4c(c3c2)CCCCCC4)cc1Cl | ? | 61% | 15% | -18% | -9% | ?
COC(=O)c1ccc(-c2nc3cc(N)ccc3o2)cc1 | · | ? | -14% | · | · | ·
Cc1nnc(NC(=O)C(=O)c2cc(C)n(-c3ccc(C)c(C)c3)c2C)s1 | 2.9µM* | 3% | 0% | 1% | ? | 2%
Cc1cc(C)cc(NC(=O)Cn2c(=O)n(CC(=O)NCCc3ccccc3)c(=O)c3ccccc32)c1 | ? | ? | ? | -3% | -4% | 1%
CC(C)n1cnc2c(NCCCCCCNC(=O)OC(C)(C)C)nc(NCCO)nc21 | · | · | · | · | · | -2%
COc1cccc(NC(=O)CSc2nnc(-c3cccc(OC)c3)o2)c1 | -15% | 16µM* | 6.3µM* | -15% | -8% | 4%
CCOC(=O)c1ccc(NC(=O)c2nn(C)c3c2COc2ccccc2-3)cc1 | -6% | 6% | -2% | 1% | -5% | 0%
CCc1ccc(S(=O)(=O)Nc2cccc(-c3ccc(N4CCC(C)CC4)nn3)c2)s1 | · | 10µM* | 13µM* | 3% | · | 4%
Cc1ccc(/C=C/C(=O)Nc2ccc(S(N)(=O)=O)cc2)o1 | 8% | -7% | -5% | -6% | 5% | 10%
O=C(O)C(O)Cc1ccc(O)c(O)c1 (configuration not stated) | · | · | · | · | · | -24%
COc1ccc(CNC(=O)Cn2c(=O)nc(-c3ccccc3F)c3cc(Cl)ccc32)cc1 | ? | -1% | 12% | 0% | 5% | 11µM*
Cc1cnn(C)c1C(=O)Nc1cc(Nc2ccc3c(C=Cc4ccccn4)n[nH]c3c2)ccc1F | · | · | · | · | · | 13%
CCN1CCOC(=O)C1CC(=O)Nc1ccccc1C(F)(F)F (configuration not stated) | ? | · | · | ? | -3% | i
Cc1ccc2[nH]cc(C(c3ccccc3)c3ccc(Cl)s3)c2c1 (configuration not stated) | -30% | 20µM* | 25µM* | ? | ? | -8%
CS(=O)(=O)N1CCc2c(-c3cnc(N)nc3)nc(N3CCOCC3)nc21 | · | · | · | · | · | 8%
COc1ccc2nc(NC(=O)c3nc(SCc4ccccc4F)ncc3Cl)sc2c1 | -1% | -6% | 13% | 2% | 11% | 3%
CCOc1ccc(NC(=O)CSc2oc(-c3cccs3)nc2S(=O)(=O)c2ccc(Cl)cc2)cc1 | ? | -10% | ? | -2% | ? | -7%
CCOc1cc(CNCCSc2nnnn2C)ccc1OCc1ccc(Cl)cc1Cl | ? | ? | 16µM* | ? | ? | ?
CCc1ccc(C2CC(=O)c3c([nH]c(C(=O)OCCOc4ccccc4)c3C)C2)cc1 (configuration not stated) | 15µM* | -21% | ? | 5.2µM* | ? | ?
COc1ccc(S(=O)(=O)Nc2cccc(-c3ccc(N4CCC(C)CC4)nn3)c2)c(OC)c1 | · | 13µM* | 13µM* | 1% | · | -2%
